For the assay, the target named is AMP-activated protein kinase, AMPK (Homo sapiens) (UniProt P54646+O43741+P54619+Q9UGJ0+Q9Y478+Q13131+Q9UGI9). Kind of assay: AMP-dependent Kinase enzyme assay. An in vitro enzyme assay that detects ADP turnover that is directly proportional to AMPK activity. This uses naive AMPK that is activated during the assay with MK-8722. Type of assay: functional. On the set-up: scale not given: direction of the effect not stated beside the values. The following applies: 30 µM.
With `c1ccc(-c2cc(CN3CCCCCC3c3ccco3)on2)nc1` (centres undefined), the Percent Effect is 8.41%.
As for `CCSc1cc(C(=O)N(C(C)C)C2CC2)ccn1`, the Percent Effect came to 0.102%.
On to `O=C(Nc1cccc(F)c1)NC1CCN(Cc2ccncc2)CC1`, for which the Percent Effect amounted to 1.71%.
Regarding `CN(Cc1ccc(C#N)cc1)CC1CCS(=O)(=O)C1` (centres undefined), the Percent Effect is 7.17%.
`COc1cc(C(=O)O)cc(I)c1OCC(=O)NCCc1ccccc1`: the Percent Effect stood at 11.9%.
In the case of `CS(=O)(=O)c1ccc(Cl)c(C(=O)NCCC2=CCCCC2)c1` it was -0.566%; in that of `O=C(NCCn1ccnc1-c1cc2n(n1)CCCNC2)c1ccncc1`, 0.773%.
The figure for `O=c1c(CN2CCOCC2)coc2ccc(Cl)cc12` is -2.73%; for `CC(Oc1ccc2c(c1)OCO2)C(=O)N1CCC(N2CCOCC2)CC1` (centres undefined) it is -2.63%.
As for `O=C(Nc1ccccc1C(=O)NCCCN1CCOCC1)c1ccco1`, the Percent Effect came out at 0.765%.
In the case of `Cc1ccc(C(=O)NC2CCCN(CC(N)=O)C2)c(=O)[nH]1` (centres undefined), the Percent Effect stood at 2.52%.
With `Cc1ncsc1C(=O)N1CC[C@@]2(O)CCN(C(=O)N3CCCC3)C[C@H]2C1`, the Percent Effect is -1.97%.
The figure for `CN(Cc1cn(CC2CCNCC2)nn1)CC1CCCCO1` (centres undefined) is 7.46%; for `Cc1nc(CNCc2ccc(OC34CCCN(CC3)C4)cc2)n[nH]1` (centres undefined) it is -5.44%; for `CN(Cc1cc(Br)cn1C)C(=O)Cc1cccc(O)c1` it is -0.828%.
As for `CCN(CC)CCN(CC(C)C)c1cc(C(F)(F)F)nc2ncnn12`, the Percent Effect was determined as 0.943%.
In the case of `N#CC1(NC(=O)CN2CCc3c(ncn3C3CC3)C2)CCCC1` it was -7.46%; in that of `Cc1cc(C(=O)N2CC[C@@]3(O)CCN(C(=O)N4CCCC4)C[C@H]3C2)no1`, 5.71%; in that of `Cn1cc(CN2CCC(c3ncc(Cl)cc3S(C)(=O)=O)CC2)cn1`, 9.1%.
In the case of `Cn1cncc1C(=O)N1CCCC(c2ccn[nH]2)C1` (centres undefined), the Percent Effect is -5.31%.
In the case of `COCCC(=O)N(C)CCC1=CCN(C)CC1` it was -12.9%.
The figure for `Cc1ccc(-c2cc(CS(=O)(=O)NC3CCCNC3=O)on2)cc1` (centres undefined) is 5.82%; for `CCn1cc(NC(=O)NCCN2CCCCCC2=O)cn1` it is 87.7%.
With `COC(=O)CSCc1noc(-c2ccc(C)cc2)n1`, the Percent Effect was -5.29%.
The figure for `CCc1cc(NC(CCO)c2ccc(OC)cc2)n2nccc2n1` (centres undefined) is 2.19%; for `COc1ccccc1Oc1ncccc1CNC(=O)C1COC(=O)N1` (centres undefined) it is -13.1%; for `CC(O)CN(C)S(=O)(=O)c1ccc(C#N)cc1F` (centres undefined) it is 1.31%.
In the case of `CCCN1CCC(CC(=O)NCCc2nc(C)cc(C)n2)CC1` it was 6.07%.
`COC(=O)c1ncccc1N1CCC(C(O)c2ccccc2)CC1` (centres undefined): the Percent Effect came to 12.8%.
As to `N#Cc1cccnc1Nc1ccc(N2CCC(C(N)=O)CC2)cc1`, the Percent Effect is 19%.
As to `COC(=O)CNC(=O)c1ccn(-c2ccc(Cl)c(Cl)c2)n1`, the Percent Effect is 13.8%.
The figure for `CN(CCc1ccccn1)C(=O)c1cccs1` is 6.23%.
In the case of `O=C(c1cc(C2CC2)on1)N1C[C@H]2CC[C@](O)(c3ccc(F)cc3)[C@H]2C1` it was 12.8%; in that of `N#CC1(NC(=O)c2cc(Cl)ccc2OC(F)F)CCOCC1`, -2.23%.
With `CN1C(=O)[C@H]2CC[C@@H]1CN(C(=O)Nc1ccccc1C(F)(F)F)C2`, the Percent Effect was -0.892%.
Turning to `CCCc1nnc(N2CCC(C3CCN(C)CC3)CC2)o1`, the Percent Effect was -1.66%.
In the case of `Cc1csc(C(=O)N2CCC(S(C)(=O)=O)CC2)c1` it was -2.86%; in that of `CN(CCc1ncnn1-c1ccccc1Cl)C1CCS(=O)(=O)C1` (centres undefined), -10%.
The figure for `COc1cc(NCCCSc2nnc(C)s2)ncn1` is 13.7%.

Values taken from ChEMBL document CHEMBL3988442, “University of Dundee, Small-Polar-MMV Screening Library” (2021).
